This passage reports growth inhibition results from PubChem BioAssay (NCI).

Test [1] is described as follows: NCI Yeast Anticancer Drug Screen. Data for the rad50 strain (AID 155).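 Note: 0% = growth of vehicle-only cultures of the same strain.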 As to conditions: S. cerevisiae rad50 strain growth inhibition, hits give high values. Summed up:
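Inhibition values express reduced yeast growth in compound-treated cultures relative to vehicle-treated controls.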

Test [2] in a line: NCI Yeast Anticancer Drug Screen. Data for the mec2-1 strain (AID 157). As to conditions: S. cerevisiae mec2-1 strain, hits give high values. Summed up:
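Mutant yeast (mec2-1) grown with compound; growth inhibition relative to vehicle control reported.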

The nature of test [3]: NCI Yeast Anticancer Drug Screen. Data for the sgs1 mgt1 strain (AID 161).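 Note: 0% = growth of cultures given vehicle only.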 As to conditions: S. cerevisiae sgs1 mgt1 strain, hits give high values. Summed up:
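Compounds are added to genetically altered yeast, and growth is compared with cultures given vehicle alone to give percent inhibition.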

Test [4] in a line: NCI Yeast Anticancer Drug Screen. Data for the cln2 rad14 strain (AID 165).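 Note: 0% = growth equal to vehicle treated cultures.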 Conditions: S. cerevisiae cln2 rad14 strain, hits give high values. Summed up:
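Readout is yeast growth inhibition versus vehicle-treated controls, using a strain with cln2 and rad14 alterations exposed to compound.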

Test [5] is described as follows: NCI Yeast Anticancer Drug Screen. Data for the bub3 strain (AID 167). Conditions: S. cerevisiae bub3 mutant strain, hits give high values. In a few lines: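 Steps: expose the mutant yeast strain to compound; grow alongside vehicle-treated cultures; measure growth; express inhibition against the vehicle cultures.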
Test [6] is described as follows: NCI Yeast Anticancer Drug Screen. Data for the mlh1 rad18 strain (AID 175). As to conditions: S. cerevisiae mlh1 rad18 strain growth inhibition, hits give high values. Summed up:
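Genetically defined yeast (DNA repair-deficient) exposed to compounds; growth inhibition determined relative to vehicle.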

[7] abbreviates: at 5.0 µM (retest, dose inferred, filed as 0.5).
Setting [8] is: at 50.0 µM (retest, dose inferred, filed as 5.0).

This is part of a sample that, as a whole, favours compounds with a hit. Of some 79,000 tested, about 15% had one in any assay. Unmarked numbers belong to inactive results. The source made the active and inactive calls. Cut-off read from the data, not from the text of the source: active = growth inhibition above about 70%; inactive = the rest.

For `CCCCN(CCCC)CC(O)c1cc(-c2ccc(Cl)cc2)nc2cc(C)ccc12` (stereo not given), the growth inhibition in test [1] (setting [7]) is -5%; in test [1] (setting [8]), 97% (active); in test [1] (at 50.0 µM), 99.2% (active); in test [2] (setting [7]), 17%; in test [2] (setting [8]), 98% (active); in test [2] (at 50.0 µM), 99.2% (active). Besides, the growth inhibition is 11% in test [3] (setting [7]); 99% (active) in test [3] (setting [8]); 99.6% (active) in test [3] (at 50.0 µM); 5% in test [4] (setting [7]); 97% (active) in test [4] (setting [8]); 96.2% (active) in test [4] (at 50.0 µM). The growth inhibition in test [5] (setting [7]) is 6%; in test [5] (setting [8]) it was 97% (active); in test [5] (at 50.0 µM), 98.9% (active).

For `CC1=C(C)C1[N+](=O)[O-]`, the growth inhibition in test [1] (setting [7]) was 45%; in test [1] (setting [8]), 94% (active); in test [1] (at 50.0 µM), 78% (active); in test [2] (setting [7]), 35%; in test [2] (setting [8]) it was 97% (active); in test [2] (at 50.0 µM), 79.8% (active). Further, the growth inhibition in test [3] (setting [7]) was 44%; in test [3] (setting [8]), 98% (active); in test [3] (at 50.0 µM) it was 69%; in test [4] (setting [7]) it was 25%; in test [4] (setting [8]), 68%; in test [4] (at 50.0 µM) it was 24.4%. Further, the growth inhibition was 49% in test [5] (setting [7]); 97% (active) in test [5] (setting [8]); 65.7% in test [5] (at 50.0 µM); 64% in test [6] (setting [7]); 95% (active) in test [6] (setting [8]); 62.9% in test [6] (at 50.0 µM).

For `Clc1cc[c]([Sn]([O][Sn]([c]2ccc(Cl)cc2)([c]2ccc(Cl)cc2)[c]2ccc(Cl)cc2)([c]2ccc(Cl)cc2)[c]2ccc(Cl)cc2)cc1`, the growth inhibition in test [1] (setting [7]) was 98% (active); in test [1] (setting [8]) it was 95% (active); in test [1] (at 50.0 µM), 97.5% (active); in test [2] (setting [7]), 99% (active); in test [2] (setting [8]), 98% (active); in test [2] (at 50.0 µM), 99.3% (active). The growth inhibition in test [3] (setting [7]) is 99% (active); in test [3] (setting [8]), 98% (active); in test [3] (at 50.0 µM), 96.6% (active); in test [4] (setting [7]), 99% (active); in test [4] (setting [8]), 96% (active); in test [4] (at 50.0 µM), 79.5% (active). Moreover, the growth inhibition in test [5] (setting [7]) is 98% (active); in test [5] (setting [8]), 97% (active); in test [5] (at 50.0 µM), 88.8% (active); in test [6] (setting [7]), 99% (active); in test [6] (setting [8]) it was 97% (active); in test [6] (at 50.0 µM), 98.3% (active).

On to `COc1ccc(C2c3cc4c(cc3OC(O)C2C)OCO4)c(OC)c1` (stereo not given), for which the growth inhibition is -2% in test [1] (setting [7]); 96% (active) in test [1] (setting [8]); 85.6% (active) in test [1] (at 50.0 µM); 1% in test [2] (setting [7]); 95% (active) in test [2] (setting [8]); 58.5% in test [2] (at 50.0 µM). Also, the growth inhibition in test [3] (setting [7]) is 5%; in test [3] (setting [8]) it was 95% (active); in test [3] (at 50.0 µM), 83.8% (active); in test [4] (setting [7]), -8%; in test [4] (setting [8]), 89% (active); in test [4] (at 50.0 µM), 68.9%. The growth inhibition was -4% in test [5] (setting [7]), 88% (active) in test [5] (setting [8]) and 68.8% in test [5] (at 50.0 µM).

With `NNC(=O)c1ccccc1SSc1ccccc1C(=O)NN`, the growth inhibition in test [1] (setting [7]) is 82% (active); in test [1] (setting [8]), 99% (active); in test [1] (at 50.0 µM), 99.3% (active); in test [2] (setting [7]) it was 81% (active); in test [2] (setting [8]), 99% (active); in test [2] (at 50.0 µM) it was 99.7% (active). For the same molecule, the growth inhibition in test [3] (setting [7]) was 74% (active); in test [3] (setting [8]), 99% (active); in test [3] (at 50.0 µM), 99.7% (active); in test [4] (setting [7]) it was 51%; in test [4] (setting [8]), 99% (active); in test [4] (at 50.0 µM), 98.7% (active). Further, the growth inhibition is 98% (active) in test [5] (setting [7]); 99% (active) in test [5] (setting [8]); 99.1% (active) in test [5] (at 50.0 µM); 71% (active) in test [6] (setting [7]); 99% (active) in test [6] (setting [8]); 99.4% (active) in test [6] (at 50.0 µM).

For the molecule `Cc1ccc([P+](CCN2C(=O)c3ccccc3C2=O)(c2ccc(C)cc2)c2ccc(C)cc2)cc1`, the growth inhibition in test [1] (setting [7]) is 77% (active); in test [1] (setting [8]), 98% (active); in test [1] (at 50.0 µM), 89.8% (active); in test [2] (setting [7]), 72% (active); in test [2] (setting [8]), 99% (active); in test [2] (at 50.0 µM), 90.3% (active). For the same molecule, the growth inhibition in test [3] (setting [7]) is 89% (active); in test [3] (setting [8]) it was 99% (active); in test [3] (at 50.0 µM), 90.5% (active); in test [4] (setting [7]), 71% (active); in test [4] (setting [8]), 99% (active); in test [4] (at 50.0 µM), 87.9% (active). Besides, the growth inhibition was 86% (active) in test [5] (setting [7]); 99% (active) in test [5] (setting [8]); 90.5% (active) in test [5] (at 50.0 µM); 64% in test [6] (setting [7]); 98% (active) in test [6] (setting [8]); 87.7% (active) in test [6] (at 50.0 µM).

Turning to `O=C(CCN1CCN(c2cccc(Cl)c2)CC1)N1CCc2c([nH]c3ccccc23)C1c1cccnc1` (stereo not given), the growth inhibition in test [1] (setting [7]) is 17%; in test [1] (setting [8]), 17%; in test [1] (at 50.0 µM), 90.4% (active); in test [2] (setting [7]), 10%; in test [2] (setting [8]), 10%; in test [2] (at 50.0 µM), 92% (active). Further, the growth inhibition in test [3] (setting [7]) was 8%; in test [3] (setting [8]), 8%; in test [3] (at 50.0 µM), 90.4% (active); in test [4] (setting [7]), 9%; in test [4] (setting [8]) it was 9%; in test [4] (at 50.0 µM), 92% (active). Moreover, the growth inhibition in test [5] (setting [7]) was 8%; in test [5] (setting [8]), 8%; in test [5] (at 50.0 µM), 91.3% (active).

As to `COc1ccc(C2NCc3c(sc4c3CCCC4)-n3cccc32)cc1` (stereo not given), the growth inhibition in test [1] (setting [7]) is -4%; in test [1] (setting [8]) it was 43%; in test [1] (at 50.0 µM) it was 57.1%; in test [2] (setting [7]), -2%; in test [2] (setting [8]) it was 31%; in test [2] (at 50.0 µM) it was 11.8%. Moreover, the growth inhibition in test [3] (setting [7]) is -13%; in test [3] (setting [8]), 84% (active); in test [3] (at 50.0 µM) it was 93.2% (active); in test [4] (setting [7]), -5%; in test [4] (setting [8]), 53%; in test [4] (at 50.0 µM) it was 57.9%. The growth inhibition is 0% in test [5] (setting [7]); 54% in test [5] (setting [8]); 18.7% in test [5] (at 50.0 µM); -7% in test [6] (setting [7]); 87% (active) in test [6] (setting [8]); 77% (active) in test [6] (at 50.0 µM).

As for `O=C(CC(C(=O)O)c1c[nH]c2ccccc12)c1ccccc1` (stereo not given), the growth inhibition was -2% in test [1] (setting [7]); -2% in test [1] (setting [8]); 45.4% in test [1] (at 50.0 µM); -3% in test [2] (setting [7]); 7% in test [2] (setting [8]); -18.6% in test [2] (at 50.0 µM). Also, the growth inhibition in test [3] (setting [7]) was -5%; in test [3] (setting [8]) it was 0%; in test [3] (at 50.0 µM), 56.8%; in test [4] (setting [7]) it was -5%; in test [4] (setting [8]), -63%; in test [4] (at 50.0 µM) it was -16.6%. Moreover, the growth inhibition in test [5] (setting [7]) was -1%; in test [5] (setting [8]), 7%; in test [5] (at 50.0 µM), 93.8% (active).

As to `COc1ccc(NS(=O)(=O)c2ccc(F)cc2)cc1`, the growth inhibition in test [1] (setting [7]) is -21%; in test [1] (setting [8]) it was -3%; in test [1] (at 50.0 µM), 95.9% (active); in test [2] (setting [7]), 1%; in test [2] (setting [8]) it was -12%; in test [2] (at 50.0 µM), 99.3% (active). For the same molecule, the growth inhibition in test [3] (setting [7]) is -26%; in test [3] (setting [8]), -22%; in test [3] (at 50.0 µM) it was 98.5% (active); in test [4] (setting [7]), 6%; in test [4] (setting [8]) it was -22%; in test [4] (at 50.0 µM) it was 97.5% (active). Further, the growth inhibition in test [5] (setting [7]) was 6%; in test [5] (setting [8]) it was -21%; in test [5] (at 50.0 µM), 97.2% (active).

As to `CC(O)(c1ccccc1)c1ccccc1S(=O)(=O)Nc1ccccc1` (stereo not given), the growth inhibition is -7% in test [1] (setting [7]); 99% (active) in test [1] (setting [8]); 99.2% (active) in test [1] (at 50.0 µM); 6% in test [2] (setting [7]); 91% (active) in test [2] (setting [8]); 98.8% (active) in test [2] (at 50.0 µM). Further, the growth inhibition in test [3] (setting [7]) was -4%; in test [3] (setting [8]), 99% (active); in test [3] (at 50.0 µM), 98.5% (active); in test [4] (setting [7]) it was 12%; in test [4] (setting [8]) it was 33%; in test [4] (at 50.0 µM), 98.5% (active). Further, the growth inhibition was -5% in test [5] (setting [7]), 46% in test [5] (setting [8]) and 98.9% (active) in test [5] (at 50.0 µM).
